PubChem BioAssay AID1345085 (National Center for Advancing Translational Sciences (NCATS), 2018)
Results filed as inconclusive are left out. A number with no mark means an inactive call. Calls of active or inactive are those of the source. The call rests on the fitted dose curve; in most records, active means well fitted cell-killing curve with a large enough effect; inconclusive means small, poorly fitted or top-dose-only effect, or effect the other way; inactive means no such curve, though single readings can be large or run the other way.

Test system: HeLa
Assay: Confirmatory qHTS for gynecologic anti-cancer compounds from libraries of approved drugs and bioactive compounds; further: nearly all actives have a fitted effect of over 55% in size
Settings: gynecologic cancer cell panel viability, ATPlite luminescence, 48 h; series mostly up to 57.6 µM
Outline: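 Cells (1,000/well) were plated, left 16 h at 37 C/5% CO2, then given compound at 11 concentrations (1:3) from 57.5 uM to 0.977 nM for 48 h. ATPlite luminescence after 15 min at room temperature gave IC50 values.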
On the % scale 0 is the no-effect control and ±100 the full control effect; potency means the concentration at half of the fitted maximal effect.

SMILES	Potency	activity change, negative = viability loss
CC(=O)c1cnc2ccc(-c3cc(Cl)c(O)c(Cl)c3)nc2c1NC1CCC(CN(C)C)CC1 (centres undefined)	0.0993 µM (active)	
Cc1[nH]c2ccccc2c1CCNCc1ccc(/C=C/C(=O)NO)cc1	0.432 µM (active)	
Nc1cccc(-c2cc3c(Oc4cccc(O)c4)ncnc3[nH]2)c1	9.68 µM (active)	
COc1cc2c(c(OC)c1OC)-c1ccc(OC)c(=O)cc1[C@@H](NC(C)=O)CC2	0.178 µM (active)	
COc1cc(N2CCC(N3CCN(C)CC3)CC2)ccc1Nc1ncnc(Nc2ccccc2S(=O)(=O)C(C)C)n1	8.63 µM (active)	
Cc1nc(N)sc1-c1ccnc(Nc2ccc(N3CCOCC3)cc2)n1	2.17 µM (active)	
O=c1c(-c2ccc(O)cc2)coc2cc(O)cc(O)c12	12.2 µM (active)	
CC(C)Oc1ccc(C(=O)NC(CNC(=O)CN(C)C)Cc2ccc(-c3cn4cccc(C(C)O)c4n3)cc2)cc1Cl (centres undefined)	0.153 µM (active)	
O=C(O)c1ccc(Nc2ncc3c(n2)-c2ccc(Cl)cc2C(c2c(F)cccc2F)=NC3)cc1	7.69 µM (active)	
COC(=O)c1ccc2c(C(=Nc3ccc(N(C)C(=O)CN4CCN(C)CC4)cc3)c3ccccc3)c(O)[nH]c2c1	24.3 µM (active)	
Cn1cc(-c2[nH]c3cc(NC(=O)[C@H](N)C4CCCCC4)cc4c3c2C=NNC4=O)cn1	1.72 µM (active)	
Cc1ccc(C(=O)Nc2ccc(Oc3cc4cnn(C)c4cc3-c3cn[nH]c3)c(F)c2)c(=O)n1-c1ccc(F)cc1	8.63 µM (active)	
COc1ccc(CCC(=O)c2c(O)cc(O[C@@H]3O[C@H](CO)[C@@H](O)[C@H](O)[C@H]3O[C@@H]3O[C@@H](C)[C@H](O)[C@@H](O)[C@H]3O)cc2O)cc1O	inactive	
CCC1C(=O)N(C)c2cnc(Nc3ccc(C(=O)NC4CCC(N5CCN(CC6CC6)CC5)CC4)cc3OC)nc2N1C(C)C (centres undefined)	0.0385 µM (active)	
NC1(c2ccc(-c3nc4ccn5c(=O)[nH]nc5c4cc3-c3ccccc3)cc2)CCC1	inactive	
CC(C)C[C@H](NC(=O)[C@H](CCc1ccccc1)NC(=O)CN1CCOCC1)C(=O)N[C@@H](Cc1ccccc1)C(=O)N[C@@H](CC(C)C)C(=O)[C@@]1(C)CO1	10.9 µM (active)	
CCCC(Nc1nc(-c2ccc(NC(=O)NCC)c(OC)c2)ncc1C)c1cccnc1 (centres undefined)	0.153 µM (active)	
COc1ccc(OC)c(-c2nnc3ccc(-c4ccc(OC)c(O[C@@H]5CCOC5)c4)nn23)c1	5.44 µM (active)	
NCCOc1cc(C(=O)Nc2cc(OCCN)c3ccccc3n2)nc(C(=O)Nc2cc(OCCN)c3ccccc3n2)c1	19.3 µM (active)	
CCCc1nn(C)c2c(=O)[nH]c(-c3cc(S(=O)(=O)N4CCN(C)CC4)ccc3OCC)nc12	inactive	
CC[C@H](Nc1ncnc2nc[nH]c12)c1nc2cccc(F)c2c(=O)n1-c1ccccc1		0.732% [at 10.7 µM]
CCn1cc(-c2ccnc3[nH]c(-c4cccc(CN(C)C)c4)cc23)c(-c2ccc(NC(=O)N(C)C)cc2)n1	2.98 µM (active)	
Cc1cnc(Nc2cccc(CN3CCOCC3)c2)nc1Nc1cccc(S(=O)(=O)NC(C)(C)C)c1	1.72 µM (active)	
COc1cc2c(Nc3ccc(NC(=O)c4ccccc4)cc3)ncnc2cc1OCCCN1CCOCC1	21.7 µM (active)	
